High-throughput results (PubChem BioAssay)
dFosB act: activators of mouse delta FosB homodimer. purified delta FosB, TAMRA-CDK5 oligo fluorescence polarization; percent of positive-control signal above neutral wells. activation, % at 25 µM. AID 493131. P13346. 340,000 compounds, 0.99% hits;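 active means mean activation above about 17%, with every replicate also reaching it, limit read from the data, passing the limit was not always enough; inconclusive means only one of the two conditions met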
Target sequence (P13346 whole entry, looked up): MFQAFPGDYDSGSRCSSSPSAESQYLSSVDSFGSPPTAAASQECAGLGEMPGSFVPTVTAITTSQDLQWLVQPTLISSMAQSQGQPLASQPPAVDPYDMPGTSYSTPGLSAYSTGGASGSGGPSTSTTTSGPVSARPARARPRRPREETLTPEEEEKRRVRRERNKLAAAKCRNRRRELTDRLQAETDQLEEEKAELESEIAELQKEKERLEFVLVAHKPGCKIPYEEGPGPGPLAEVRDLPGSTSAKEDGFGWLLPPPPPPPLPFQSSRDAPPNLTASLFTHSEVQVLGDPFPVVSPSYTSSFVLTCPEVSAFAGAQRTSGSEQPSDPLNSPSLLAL
CDK5 p35 inh: CDK5/p35 (human) kinase inhibition | Q00535+Q15078 | Recombinant CDK5/p35, ADP-Glo luminescence, 60 min | inhibition, % at 10 µM | 330,000 compounds, 0.01% hits | AID 488839;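 active means highest replicate inhibition of at least 50% and at least 75% of replicates reaching 50%; inconclusive means only one of the two criteria met; inactive means both criteria failed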;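 further: plate controls were DMSO neutral control for no effect and GW8510 at 10 µM for full effect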
Rtt109 Vps75: blocks Candida albicans Rtt109/Vps75 acetyltransferase activity; Q5AAJ8; purified Rtt109/Vps75, ThioGlo CoA-SH fluorescence, 4 h; inhibition, % at 34.9 µM; 330,000 compounds, 0.16% hits;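 active means inhibition of at least 50% in every replicate; inconclusive means best replicate reaches 50% inhibition but some replicates fall short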
Dyrk1A ADPGlo: Dyrk1A (rat) kinase inhibition. ADP-Glo luminescence, NFATc1 peptide. Q63470. 310,000 compounds, 0.43% hits. inhibition, % at 12.5 µM. AID 504441; in the data active means inhibition above about 50%;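 further: plate controls were vehicle with enzyme for no effect and no enzyme for full effect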
SMARCA2 act: SMARCA2 function activation, primary screen | 370,000 compounds, 1% hits | AID 652017 | MG213 cells, MMTV-luciferase reporter, dexamethasone, overnight | activation, % at 9.1 µM; in the data active means activation above about 7.8%;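 further: 0% = vehicle wells and 100% = reference activator wells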
esBAF inh: blocks esBAF chromatin remodeling in mouse ES cells; Bmi1-luciferase knock-in reporter, 24 h; 100% = twice the neutral-well signal; reporter increase, % at 12.5 µM; 350,000 compounds, 2% hits; AID 602393; in the data active means activation above about 40%; inconclusive means no clear call, values can overlap the other calls;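 further: 0% = median of the plate's neutral control wells and 100% = double that signal; a rise in the Bmi1 reporter signal indicates esBAF inhibition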
SMARCA2 act conf: SMARCA2 activation, confirmation screen. shares compounds with SMARCA2 act. MG213 cells, MMTV-luciferase with dexamethasone, luminescence, overnight; MG213 cells expressing E1A, Rb sequestered; DMSO wells 0%, reference activator 100%. activation, % at 9.1 µM. 3,500 compounds, 30% hits. AID 652260;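 active means activation above its plate's cutoff, the mean activation of tested wells plus 3 SD, cut at about 7.9% in these data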
GAL4-VP16 Luc: GAL4-VP16 reporter activation counter-screen; shares compounds with SMARCA2 act; HEK293 GAL4-VP16 pG5luc reporter, luciferase luminescence; scaled: DMSO wells 0%, SAHA wells 100%; 3,500 compounds, 41% hits; activation, % at 9.1 µM;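 active means activation above the solvent-only control well mean plus 3 SD, averaged across control plates, cut at about 5.2% in these data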
Numbers without * were called inactive; ? = inconclusive; / = not tested or not shown. Most compounds without a hit are left out; they make up all but 3.2% or so of the library.

SMILES	dFosB act	CDK5 p35 inh	Rtt109 Vps75	Dyrk1A ADPGlo	SMARCA2 act	esBAF inh	SMARCA2 act conf	GAL4-VP16 Luc
CN(C)c1ncnc2c1ncn2C1OC(CO)C(O)C1O (configuration not stated)	0	1	5	2	-2	-16	/	/
Cc1c(/C=C/C(=O)c2ccc(O)cc2)cnn1C	-10	-2	10	-4	8.0*	/	14*	6.9*
CC(C)NC(=O)N[C@@H]1CC[C@@H](CC(=O)NCc2ccc(Oc3ccccc3)cc2)O[C@@H]1CO	/	/	/	/	/	-1	/	/
CCCOc1cccc(/C=N/NC(=O)c2csc(C)c2C)c1	-9	0	8	-3	13*	21	2	2
Cc1ccc(/C=C/C(=O)NCc2ccncc2)cc1	4	-1	-7	-3	0	/	/	/
COc1ccc(-c2cc(NC=O)c3ncc(-c4ccc(OC)c(OC)c4)n3c2)cc1OC	/	/	/	/	13*	-19	15*	8.6*
C[C@H]1CN([C@@H](C)CO)C(=O)c2ccccc2-c2ccccc2CO[C@H]1CN(C)Cc1cccc(O)c1	/	/	/	/	/	-2	/	/
CCCCn1cnc2cc(NCc3ccncc3)ccc21	-14	2	-3	/	-2	7	/	/
CN(C)c1ncnc2c1nnn2C1OC(CO)C(O)C1O (configuration not stated)	/	/	/	/	13*	2	17*	-3
Cc1ccc2nc(NC(=O)c3ccc(Br)o3)sc2c1	5	0	-1	-8	7	-6	/	/
CCCc1cc(=O)n2[nH]c(-c3ccc(Br)cc3)cc2n1	-10	0	-2	4	8.2*	48*	4	9.2*
COc1cc(C(=O)Nc2ccc3c(c2)OCO3)ccc1OCc1c(C)noc1C	-3	0	-8	8	8.4*	/	6	0
Cc1cc(C)nc(NS(=O)(=O)c2ccc(NC(=O)C3CC(=O)N(c4ccccc4)C3)cc2)n1 (configuration not stated)	-3	-1	5	-1	8.2*	/	-2	1
O=[N+]([O-])c1cccc(-c2cn3ccccc3n2)c1	-8	0	-3	2	12*	32	11*	4
O=C(C[C@@H]1C[C@H]2c3cc(NC(=O)CC4CC4)ccc3O[C@H]2[C@@H](CO)O1)NCc1ccccc1F	/	/	/	/	/	-3	/	/
Cc1ccc(-c2nnc(/C=C/c3ccccc3)o2)cc1	-8	0	1	-8	9.1*	/	7	10*
Cc1csc(NC(=O)c2cc(C)on2)n1	9	-1	-6	-3	11*	2	4	7.5*
Cc1ccsc1/C=N/NC(=O)c1sccc1C	6	1	-3	0	11*	12	12*	11*
COc1cc(/C=C(\C#N)C(=O)NCCc2ccccc2)cc(OC)c1O	-4	0	10	0	-1	/	/	/
CCOc1ccc(CNC(=O)CN2C(=O)CSc3ccc(S(=O)(=O)N4CCOCC4)cc32)cc1OC	-10	1	-1	3	8.8*	-3	-6	0
S=C(c1ccc(-c2ccc(Br)cc2)o1)N1CCCCC1	-5	2	6	5	8.1*	48*	16*	8.3*
O=C(/C=C\Nc1ccc2c(c1)OCO2)c1cccs1	-4	1	2	-3	10*	-61	9.8*	5
CC(=O)NCCN=Cc1sc2ccccc2c1O	10	1	5	-5	-3	14	/	/
CNC[C@@H]1Oc2ccc(NC(=O)C3CCCCC3)cc2C(=O)N([C@H](C)CO)C[C@@H]1C	/	/	/	/	/	4	/	/
O=C(/C=C/c1ccco1)Nc1cccnc1Cl	-6	4	/	27	9.3*	11	6	6.8*
SMILES	dFosB act	CDK5 p35 inh	Rtt109 Vps75	Dyrk1A ADPGlo	SMARCA2 act	esBAF inh	SMARCA2 act conf	GAL4-VP16 Luc
O=C(N/N=C1/CC2C=CCC12)c1ccco1 (configuration not stated)	-14	0	1	1	8.9*	/	2	1
COc1ccc2c(c1)CC/C(=C/c1ccco1)C2=O	-6	1	6	18	20*	/	4	12*
C[C@H](CO)N1C[C@H](C)[C@@H](CN(C)C(=O)Nc2cccc3ccccc23)Oc2ccc(NC(=O)C3CC3)cc2C1=O	/	/	/	/	/	0	/	/
COCCCn1c(=O)/c(=C\c2ccccc2OC(C)C)s/c1=C(/C#N)C(=O)Nc1ccc(C(=O)O)cc1	-18	-10	5	0	1	-1	/	/
CCC(=O)NC1=C(Nc2ccc(N)cc2)C(=O)c2ccccc2C1=O	-8	2	-12	6	9.0*	-6	8	11*
N#CC(C#N)=Cc1ccc(NC(=O)c2ccc(Br)cc2)cc1	6	2	-2	8	9.2*	/	4	5
CC(C)(C)c1ccccc1NC(=O)C1=COCCO1	-4	0	-4	2	2	-1	/	/
C[C@H](CO)N1C[C@H](C)[C@@H](CN(C)S(=O)(=O)c2ccccc2)Oc2ccc(NC(=O)C3CC3)cc2CC1=O	/	/	/	/	/	-2	/	/
OCC(Cc1ccccc1)Nc1c2ccccc2nc2ccccc12 (configuration not stated)	3	1	-17	-3	9.8*	/	5	2
Cc1cccc(N=O)n1	/	/	/	/	-1	/	/	/
Fc1ccc(-c2cc(-c3cccs3)cc(-c3ccccc3)n2)cc1	-3	0	5	-5	-4	-5	/	/
C/C(=N\Nc1cccc([N+](=O)[O-])c1)c1ccccc1O	-6	-3	-7	3	12*	/	6	5
N/C(=N\OC(=O)COc1ccc(Br)cc1)c1ccncc1	-3	-3	-3	2	-2	6	/	/
COc1cc(S(=O)(=O)N2CCN(c3ccccn3)CC2)ccc1Br	-10	1	1	1	-3	-8	/	/
Cn1ncc([N+](=O)[O-])c1C(=O)Nc1ccc(-c2nc3ccccc3[nH]2)cc1	0	-1	-2	6	9.6*	56*	12*	2
CC1=[N+]([O-])C(C)(C)C(c2ccc(Br)cc2)=[N+]1[O-]	3	-2	2	/	12*	/	1	0
O=C(c1ccccc1)c1ccc(N2CCOCC2)cc1	2	-1	4	8	0	/	/	/
C[C@@H]1CN([C@@H](C)CO)C(=O)c2cc(NS(C)(=O)=O)ccc2O[C@@H]1CN(C)C(=O)Nc1ccc(C(F)(F)F)cc1	/	/	/	/	/	-3	/	/
O=C(C[C@H]1C[C@H]2c3cc(NC(=O)Nc4ccc(C(F)(F)F)cc4)ccc3O[C@H]2[C@H](CO)O1)NCc1ccccn1	/	/	/	/	/	-5	/	/
COCC(=O)Nc1ccc2c(c1)OC[C@H](C)N(Cc1ccccc1)C[C@@H](C)[C@@H](OC)CN(C)C2=O	/	/	/	/	/	1	/	/
